Only some compounds are listed: those with a hit (about 1.4% of all), similar ones and a draw of the others.
LYPLA2 inh: counter-screen for PME1 inhibitors: inhibitors of human LYPLA2 | O95372 | recombinant LYPLA2, FP-Rh probe fluorescence polarization | inhibition, % at 5.9 µM | 0.38% of 320,000 active | AID 2177;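 active = inhibition above the screen-wide mean plus 3 SD, limit set per campaign, cut at about 26% in these data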;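 note: 0% = LYPLA2 with DMSO and 100% = wells lacking LYPLA2 enzyme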
LYPLA1 counter: LYPLA1 (human) inhibition in PME1 counter-screen | recombinant LYPLA1, FP-Rh probe fluorescence polarization | AID 2174 | inhibition, % at 5.9 µM | O75608 | 0.16% of 320,000 active;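 active = inhibition above the mean of all tested compounds plus 3 SD, set per campaign, cut at about 14% in these data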;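 note: inhibitors block serine hydrolase probe labeling of LYPLA1 so polarization falls; 0% = enzyme with DMSO and 100% = wells lacking LYPLA1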
Target sequence (O75608 whole entry, looked up): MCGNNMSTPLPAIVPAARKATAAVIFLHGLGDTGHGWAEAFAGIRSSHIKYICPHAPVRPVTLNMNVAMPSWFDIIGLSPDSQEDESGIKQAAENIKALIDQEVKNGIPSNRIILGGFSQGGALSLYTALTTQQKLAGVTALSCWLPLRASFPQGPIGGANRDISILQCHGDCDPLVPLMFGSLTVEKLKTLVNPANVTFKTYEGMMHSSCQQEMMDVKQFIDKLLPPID
EBNA-1 inhibitor: blocks EBNA-1 binding to DNA. AID 1950. inhibition, % at 14.8 µM. EBNA-1 DNA binding, fluorescence polarization. 0.34% of 300,000 active; in the data active = inhibition above about 28%
LANA-H2A inh: blocks KSHV LANA binding to histone H2A/H2B | inhibition, % (concentration not given with the values) | cell-free LANA-H2A/H2B peptide, fluorescence polarization | Q9QR71 | 0.6% of 320,000 active; in the data active = inhibition mostly above about 10%, no sharp cut-off; inactive = mostly below about 6.7%
ZTA DNA inh: blocks Epstein-Barr virus ZTA, an EBNA-1 counter-screen; P03206; ZTA-DNA binding, fluorescence polarization; 0.15% of 320,000 active; inhibition, % at 11 µM; in the data active = inhibition above about 33%
Target sequence (P03206 whole entry, looked up): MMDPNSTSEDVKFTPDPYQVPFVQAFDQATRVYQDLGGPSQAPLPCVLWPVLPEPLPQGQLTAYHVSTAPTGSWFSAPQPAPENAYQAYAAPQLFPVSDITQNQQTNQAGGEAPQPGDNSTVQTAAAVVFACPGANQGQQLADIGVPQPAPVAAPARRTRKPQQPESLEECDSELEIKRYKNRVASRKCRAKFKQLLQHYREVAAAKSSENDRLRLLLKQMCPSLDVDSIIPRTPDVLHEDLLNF
EBNA-1 confirm: EBNA-1 (EBV) inhibition, confirmation; inhibition, % at 14.8 µM; AID 2292; Recombinant EBNA-1 DBD, Cy5-DNA fluorescence polarization; 35% of 830 active; shares compounds with EBNA-1 inhibitor;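 active = mean inhibition across replicates above a set limit taken from the earlier primary screen, cut at about 28% in these data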;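 note: plate controls were EBNA-1 protein with DMSO for no effect and wells lacking EBNA-1 for full effect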
ZTA DNA inh trip: blocks Epstein-Barr virus ZTA in triplicate, EBNA-1 counter-screen. shares compounds with EBNA-1 inhibitor. Zta-ZRE DNA binding, Cy5 fluorescence polarization. inhibition, % at 11.1 µM. 830 tested, under 10 active. AID 2328;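 active = mean inhibition over triplicates above a set limit taken from the primary EBNA-1 screen, cut at about 37% in these data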;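 note: purified full length Zta protein with Cy5 labeled ZRE DNA probe; 0% = Zta with DMSO and 100% = wells lacking Zta protein; inhibitors lower polarization by freeing the labeled DNA probe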
An asterisk follows results filed as active; nt = no result given; ! = not confirmed by another sample.

SMILES | LYPLA2 inh | LYPLA1 counter | EBNA-1 inhibitor | LANA-H2A inh | ZTA DNA inh | EBNA-1 confirm | ZTA DNA inh trip
COc1ccc(O)c(-c2cc(C(F)(F)C(F)F)nc(-c3ccccc3)n2)c1 | 12 | 3 | 31* | -1 | -4 | 8 | 4
CCS(=O)(=O)N1CCN(S(=O)(=O)c2ccc3ccccc3c2)CC1 | 4 | 1 | 2 | -9 | -4 | nt | nt
COc1ccc2[nH]c(=O)c(CN(C(=O)C(C)C)c3ccccc3OC)cc2c1 | 9 | 0 | -10 | 0 | 5 | nt | nt
O=C(c1ccc(OC2CCN(CCc3ccccc3)CC2)cc1)N1CCCC1 | 18 | 0 | 4 | 5 | -5 | nt | nt
COc1ccc(OC)c(N(CC(=O)NCc2ccccc2)S(=O)(=O)c2ccc(OC)c(OC)c2)c1 | -3 | 1 | -5 | 41* | -1 | nt | nt
O=C(Nc1cc([N+](=O)[O-])ccc1F)C1CC1 | -2 | -3 | 4 | 29* | 7 | nt | nt
Cc1nn(C)c(C(=O)N/N=C/c2ccc(-c3ccccc3)cc2)c1Cl | -2 | -2 | 37* | -4 | 6 | 28* | 25
O=C(Nc1ccc2c(c1)OCCO2)C1CC(c2ccccc2Cl)=NO1 (stereo unspecified) | 0 | 5 | -4 | 9.2* | -20 | nt | nt
O=C(NC12CC3CC(CC(C3)C1)C2)c1c(Cl)cccc1Cl | -1 | 0 | 0 | -6 | -10 | nt | nt
CN(C)c1ccc(C(=O)c2ccc(O)cc2O)cc1 | 11 | 3 | -13 | 8 | -12 | nt | nt
CN1C(C(=O)Nc2ccccn2)=C(O)c2sccc2S1(=O)=O | -4 | -4 | 6 | 39*! | 1 | nt | nt
CC(=O)Oc1ccccc1C(=O)Oc1ccccc1C(=O)O | 4 | 0 | 1 | 1 | 22 | nt | nt
CC(C)n1nc(Cc2cccc3ccccc23)c(C#N)c1N | 0 | -5 | -7 | 0 | 9 | nt | nt
COc1cc([C@@H]2Oc3cc(C4Oc5cc(O)cc(O)c5C(=O)[C@H]4O)ccc3O[C@H]2CO)ccc1O (stereo partly specified) | 50* | -3 | -1 | -1 | 4 | nt | nt
Cc1cnc(C(=O)Nc2ccc(S(=O)(=O)NCC(C)C)cc2)cn1 | 1 | 0 | 4 | -4 | -8 | nt | nt
COc1cccc(/C=N/NC(=O)c2ccc(CN3c4cccc5cccc(c45)S3(=O)=O)cc2)c1 | -65 | -39 | 30* | 2 | -3 | 17 | 2
COc1ccc(-c2csc(-n3ncc(-c4ccccn4)c3N)n2)cc1 | -3 | -3 | 20 | -1 | 4 | nt | nt
O=C1OC(c2ccccc2)=N/C1=C\C=C\c1ccccc1[N+](=O)[O-] | 3 | 1 | 0 | 12* | -18 | nt | nt
COc1ccc(Br)cc1S(=O)(=O)N1CCCc2ccccc21 | -4 | 0 | -16 | -3 | -25 | nt | nt
CCCCn1c(NC(=O)c2ccc(F)cc2)c(C#N)c2nc3ccccc3nc21 | 61* | 60* | -19 | -7 | 10 | nt | nt
CN(CC(=O)Nc1ccccc1Br)C(=O)c1ccc(COc2ccccc2)cc1 | 11 | 6 | 3 | -4 | -14 | nt | nt
Cc1cnc(C(=O)OCC(=O)c2ccc[nH]2)cn1 | -5 | -3 | -5 | -3 | 6 | nt | nt
COc1ccc(-c2cn3c(C)c(C(=O)NCc4ccc5c(c4)OCO5)sc3n2)cc1 | 6 | 0 | 80* | 4 | -13 | 126* | 13
O=C(CSc1nc2ccccc2c(=O)n1-c1ccccc1)N1CCc2ccccc21 | -4 | -5 | 41* | 2 | 13 | 38* | 0
Cc1cc(-c2ccccc2)nc2c(Br)c(=O)[nH]n12 | 10 | 3 | 1 | 13* | -4 | nt | nt
SMILES | LYPLA2 inh | LYPLA1 counter | EBNA-1 inhibitor | LANA-H2A inh | ZTA DNA inh | EBNA-1 confirm | ZTA DNA inh trip
CN(C)C(=O)CN1C(=O)NC2(CCc3ccccc32)C1=O (stereo unspecified) | 7 | 5 | 6 | 0 | -6 | nt | nt
Cc1ccc2nc(-c3ccc(NC(=O)C(C)N4C(=O)c5ccccc5C4=O)cc3)sc2c1 (stereo unspecified) | -46 | -22 | 33* | 1 | -5 | 10 | 16
Cc1nn(C)c(C(=O)Nc2ccc(S(=O)(=O)NC34CC5CC(CC(C5)C3)C4)cc2)c1Br | -55 | -27 | -11 | 57* | -10 | nt | nt
O=c1c2ccccc2nc(SCc2ccccc2)n1Cc1ccco1 | -3 | -1 | -15 | 2 | -11 | nt | nt
CCOc1ccc2nc(SC3CC(=O)N(c4ccccc4)C3=O)sc2c1 (stereo unspecified) | 2 | -2 | 33* | 2 | 2 | 1 | -1
Cc1ccc(-n2cccc2/C=C2/C(=N)N3C(=NC2=O)SN=C3S(C)(=O)=O)cc1Cl | -26 | -19 | 32* | -446 | 15 | 15 | 6
CNS(=O)(=O)c1cccc(C(=O)OCc2cc(=O)oc3c(C)c(O)ccc23)c1 | 5 | -3 | -4 | 4 | -7 | nt | nt
Cc1cccc(N2CCN(C(=O)Cc3ccccc3[N+](=O)[O-])CC2)c1C | 6 | 1 | 15 | 21* | 7 | nt | nt
CCOC(=O)CN1C(=O)C(C)(C)Oc2ccc(C(=O)NC(C)(C)CC)cc21 | -1 | 3 | 6 | -6 | 7 | nt | nt
O=C(NCC1(N2CCCCC2)CCCCC1)c1cccc(S(=O)(=O)Nc2ccc(F)cc2)c1 | 1 | 1 | nt | 23* | -6 | nt | nt
COc1ccc(C(=O)Nc2ccc(Cl)c(S(=O)(=O)Nc3ccccc3OC)c2)cc1 | -48 | -34 | 0 | 0 | -13 | nt | nt
CSCCNCc1c(C(=O)N2CCOCC2)nc2c(C)cccn12 | 3 | -2 | 2 | -12 | -1 | nt | nt
C=CCn1c(=NC(=O)C2COc3ccccc3O2)sc2cc(S(N)(=O)=O)ccc21 (stereo unspecified) | -6 | -7 | 31* | -2 | 8 | 11 | -10
CCOC(=O)c1ccc(-n2c(N)c(C(=O)NCc3ccco3)sc2=S)cc1 | 6 | -5 | 8 | -4 | 12 | nt | nt
Nc1c(C(=O)Nc2ccc3c(c2)OCCO3)nnn1Cc1cccc(Cl)c1 | -4 | -1 | 54* | 1 | 12 | 108* | 4
O=C1N=C(N2C=CC(=C3C=CNC=C3)C=C2)/C(=C/N=NC(=O)c2ccccc2)S1 | 0 | 0 | 7 | 3 | 3 | nt | nt
O=C(N/C(=C/c1ccc(Br)cc1)c1nc2ccccc2[nH]1)c1ccco1 | 0 | -1 | 31* | -4 | 18 | 82* | 18
Cc1cc(Br)c(OCC(=O)NN)c2c1CCC2 | -5 | 2 | 5 | 1 | 4 | nt | nt
CCOc1ccc(NC(=O)CN(C)C(=O)/C=C/c2ccco2)cc1OCC | 0 | -2 | nt | -1 | -23 | nt | nt

Screening results deposited in PubChem BioAssay by several laboratories.
